# Assay outcomes as filed in PubChem BioAssay.
# Pf growth 96h – P. falciparum growth inhibition at 96 hour, primary screen for plastid delayed-death inhibitors; Potency, µM (highest dose often 28.7 µM), most hits filed as inhibitors; AID 504834; 320,000 tested, 6.9% active; P. falciparum luciferase reporter growth, 96 h
#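 Parasite growth measured via integrated firefly luciferase reporter in P. falciparum. Infected erythrocytes at 2% hematocrit, 0.05% parasitemia final were treated 96 hours at 37 C under 5% CO2, and luminescence was read.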
# Giardia FBPA inh – inhibitors of Giardia lamblia fructose-1,6-bisphosphate aldolase | A8B2U2 | AID 2451 | purified Giardia FBPA | 290,000 tested, 0.71% active | Potency, µM (doses to about 59.6 µM), most hits filed as inhibitors; also: nearly all actives have a fitted effect of over 55% in size
# Target sequence (A8B2U2 whole entry, looked up): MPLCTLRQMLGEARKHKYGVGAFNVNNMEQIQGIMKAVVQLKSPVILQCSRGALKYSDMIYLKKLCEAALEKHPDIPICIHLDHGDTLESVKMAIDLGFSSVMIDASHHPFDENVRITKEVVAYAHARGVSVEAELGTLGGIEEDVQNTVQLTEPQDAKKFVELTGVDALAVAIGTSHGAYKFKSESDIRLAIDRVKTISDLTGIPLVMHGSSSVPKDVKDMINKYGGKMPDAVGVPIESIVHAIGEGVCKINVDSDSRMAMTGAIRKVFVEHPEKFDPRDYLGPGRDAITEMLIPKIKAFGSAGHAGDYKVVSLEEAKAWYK
#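 40 nM FBPA preincubated 10 min at RT with compound (up to 57.5 uM final), then substrate plus GAPDH/TPI/NAD/arsenate coupling and diaphorase/resazurin added. Fluorescence read after 20 min at RT, 525/598 nm.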
# Sm TGR block – S. mansoni TGR enzyme inhibition; purified TGR, DTNB reduction, TNB absorbance 405 nm; Potency, µM (highest dose often 114 µM), actives largely listed as inhibitors; AID 485364; 360,000 tested, 3% active; also: nearly all actives have a fitted effect of over 60% in size
#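 Kinetic colorimetric format: TGR-catalysed, NADPH-driven DTNB reduction monitored via TNB absorbance. Enzyme dispensed at 20 nM; compound exposure 15 min at room temperature before reaction start.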
# Pf growth 48h – inhibits P. falciparum growth in the first generation, 48 h; P. falciparum luciferase growth in erythrocytes, 48 h; Potency, µM (titrated, usually from 28.7 µM), usual class: inhibitors; 310,000 tested, 5.9% active
#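 Parasite viability was followed by luminescence of a genomically integrated firefly luciferase. Cultures held 0.1% parasitemia at 2% hematocrit (final), incubated under 5% CO2 at 37 C.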
# HCMV antiviral – human cytomegalovirus inhibition; 410,000 tested, 4.5% active; activity change, negative = inhibition, % at 57.5 µM; HFF cells, HCMV-luciferase reporter, 72 h; stronger effect = lower value; in the data active = activity change below about -60%; inconclusive = no clear call, values can overlap the other calls; inactive = above about -39%
#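 HFF cells seeded 16 h at 37C, treated with compounds, infected with luciferase-reporter HCMV at MOI 1 PFU/cell; luciferase read at 72 h post infection, normalized to buffer-only and Salinomycin controls.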
# Numbers stand for hits; 0 = inactive; ? = inconclusive; - = not tested or not shown; + = active, no number; [ ] = dose if it differs, or a comment. Rows were chosen to be rich in hits. Some 14% of all compounds tested hit in one or more screens of this group. Unless noted, calls follow the shape of the dose curve; as a rule, active = well fitted curve in the direction sought with a large enough effect; inconclusive = small, poorly fitted or top-dose-only effect, or another doubt; inactive = no such curve, though single readings can be large; an effect the other way counts as inactive or inconclusive.
SMILES,Pf growth 96h,Giardia FBPA inh,Sm TGR block,Pf growth 48h,HCMV antiviral
COc1ccc(Br)c2c1-c1nc(NC(=O)c3ccccc3SC)sc1C2,-,-,0,-,-62.6
O=C(Nc1cccc(S(=O)(=O)NCc2ccco2)c1)c1cc(-c2ccc(F)cc2)nc2ccccc12,12µM,0,0,0,0
CC(=O)c1oc2ccccc2c1NC(=O)CCCN1C(=O)c2ccccc2C1=O,0,0,0,-,0
Cc1cc(-c2ccccc2)n2nc(-c3cccc(Br)c3)cc2n1,-,-,0,-,0
CCOC(=O)C1CCCN(C(=O)c2cn(CC)c3ccc(S(=O)(=O)N4CCCC4)cc3c2=O)C1 (centres undefined),-,0,0,11.7µM,0
O=S(=O)(Nc1ccc(-c2ccc(N3CCCC3)nn2)cc1)c1ccccc1Cl,-,-,0,-,0
COc1ccccc1CNC(=O)[C@@H](NC(=O)C1CCN(C(=O)[C@@H]2CCCN2)CC1)C(C)C,0,?,?,0,0
Cc1cc(-n2c(C)cc(C(=O)COc3cc(F)ccc3[N+](=O)[O-])c2C)no1,?,-,0,9.3µM,?
CCOCCCNC(=O)C1CCN(c2nn3cc(-c4ccc(F)cc4)nc3s2)CC1,-,-,0,-,0
Brc1cccc(-c2nc3ccc(Br)cn3c2Cc2ccccc2)c1,-,-,-,-,0
O=C(COc1ccc2oc(-c3ccccc3)cc(=O)c2c1)Nc1ccccc1,3.7µM,0,0,0,0
CCCCOCCO,-,-,-,-,0
CCOC(=O)[C@]12CCC=C1N(Cc1ccc3c(c1)OCO3)C(=O)[C@H](CC(=O)N1CCC(c3ccccc3)CC1)C2,-,-,-,-,0
O=C(CC(Nc1ccc(F)cc1)C(=O)O)c1ccccc1 (centres undefined),-,0,1.78µM,0,-102.4
COC(=O)/C=C/c1ccc(OC(=O)c2ccncc2)cc1,13.1µM,0,0,0,0
N=c1c(C(=O)NCC2CCCO2)cc2c(=O)n3ccccc3nc2n1C1CCCCC1 (centres undefined),2.62µM,0,0,0,0
COCC(=O)Nc1ccc(N2CCOCC2)c(S(=O)(=O)Nc2ccc(OC)cc2)c1,-,-,-,-,0
C#CCCc1cscc1/C=[N+](\[O-])c1ccc(C(=O)OCC)cc1,?,-,0,8.3µM,0
COc1ccc(NC(=O)CCN2C(=O)C3C4C=CC(C4)C3C2=O)cc1 (centres undefined),0,0,-,0,0
O=C(NCc1cccnc1)c1cccc(Cl)c1,?,0,0,0,-60.9
CCOc1cc(/C=C2\C(=O)ON=C2C)ccc1OCc1ccccc1,0,0,0,0,-76
CC(C)(C)c1ccc(C(=O)N2CCCN(C(=O)c3ccc(C(C)(C)C)cc3)CC2)cc1,0,0,0,0,0
Cc1ccc(/C=N/NC(=O)c2cc(-c3ccncc3)nc3ccccc23)o1,0,0,?,0,-64
COc1ccccc1C(=O)NCC(=O)N1CCN(S(=O)(=O)c2ccccc2C(F)(F)F)CC1,8.3µM,-,0,?,0
CC(C)(C)c1ccc(C(=O)N2CCN(C(=O)C3CCCCC3)CC2)cc1,10.4µM,-,0,?,-76.7
SMILES,Pf growth 96h,Giardia FBPA inh,Sm TGR block,Pf growth 48h,HCMV antiviral
CC(=O)N1CCN(Cc2nc3cc(NC(=O)c4cccc(Br)c4)ccc3n2C)CC1,0,0,0,0,-73
COc1cc(OC)cc(OC(=O)C2CCN(C(=O)c3ccc(Cl)cc3)CC2)c1,0,-,0,?,0
Clc1ccc(-c2n[nH]c3c2CCC3)cc1Cl,0,0,0,0,0
CCOC(=O)c1c(NC(C)=O)sc2c(OCC(O)CNC(C)(C)C)c(Br)ccc12 (centres undefined),0,0,0,0,-85
CC/C(=N\OC(=O)c1ccc(OC(C)C)cc1)c1ccc(C)cc1,15µM,0,0,-,0
NCCCC[C@H]1CN=C(N)N1CCc1cccc2ccccc12,-,-,-,-,0
CCCCCCSc1ccc([C@@H]2[C@H]3C(=O)N(CC)C(=O)[C@H]3[C@]3(C(=O)OC)CCCCN23)cc1OC,-,-,-,-,0
CSCCC(C)N1CCC(Oc2ccc(C(=O)NCc3ccccn3)cc2)CC1 (centres undefined),-,-,-,-,0
Cc1cc(N/N=C/c2ccc([N+](=O)[O-])o2)nc2ccccc12,5.9µM,0,0,4.7µM,-79
CN(C)c1ccc(/C=C/C(=O)c2ccccc2O)cc1,0,0,0,0,0
COc1ccc(S(=O)(=O)N2CCc3ccccc32)cc1C(=O)O,0,0,0,0,0
O=C(Nc1cccnc1)c1ccc(Cl)c(S(=O)(=O)N2CCCCC2)c1,?,0,0,0,0
O=C(NCCN1CCOCC1)c1ccc2c(c1)N(Cc1ccccc1F)C(=O)c1ccccc1S2(=O)=O,0,0,0,0,0
O=C(COc1cc2oc(=O)c3c(c2cc1Cl)CCC3)NCC(O)c1ccccc1 (centres undefined),13.1µM,-,0,0,0
COc1ccc(/C=C2/SC(=S)N(CCCC(=O)Nc3ccc(O)cc3)C2=O)cc1OC,12µM,-,0,0,-73
CCOc1ccc(N2C(=O)CS/C2=C(\C(Cl)=C(Cl)Cl)[N+](=O)[O-])cc1,0,?,0,-,-
COc1ccc(NC(=O)/C(C#N)=C/c2ccc(-c3ccc(Cl)c(C(=O)O)c3)o2)cc1,?,0,0,0,0
Brc1ccc(-c2cnnc(N3CCCC3)n2)cc1,?,0,0,3.29µM,0
COc1ccc(N=Cc2ccccc2O)cc1,-,-,-,-,0
COC(=O)c1ccccc1-c1ccc(/C=N/Nc2nc(N3CCCC3)nc(N3CCCC3)n2)o1,?,0,0,?,0
CC1(C)CC(N2CCN(Cc3ccccc3)CC2)=CC(=[N+]2CCCCC2)C1,0.522µM,0,0,0.828µM,+
COc1ccc(/C=N/NC(=O)COc2ccccc2-c2ccccc2)cc1,?,0,0,?,-68.4
CC1CC(C(F)(F)F)n2nc(C(=O)O)cc2N1 (centres undefined),-,0,0,0,0
Cc1ccc(CC(=O)NNC(=O)c2cccs2)cc1C,0,-,0,0,0
CCCN1CCC(NC(=S)Nc2ccc([N+](=O)[O-])cc2)CC1,?,0,0,3.7µM,0
